Data from PubChem BioAssay AID1159580 (chemical genetic matrix, 2015).
Out of some 5,500 compounds screened, about 2,000 (36%) were called active. Roughly 18% stayed inconclusive and do not appear here. Cut-off read from the data, not from the text of the source: active = normalized growth mostly below about 0.91 (no sharp cut-off); inconclusive = no clear call, values can overlap the other calls; inactive = mostly above about 0.92. This is one part of the list.

Assay: chemical genetic growth profiling, strain panel (AID 1159580);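 note: tested at 20 µM; growth read once vehicle control cultures reached saturation at 30 °C; 1 = growth at the plate median or of vehicle wells; lower values mean less growth of the strain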
Conditions: growth OD

Measured: normalized growth

CO[C@H]1C[C@H](O[C@H]2[C@H](C)[C@@H](OC3O[C@H](C)C[C@H](N(C)C)[C@H]3O)[C@@H](C)C[C@]3(CO3)C(=O)[C@H](C)[C@@H](O)[C@@H](C)[C@@H](C)OC(=O)[C@@H]2C)O[C@@H](C)[C@@H]1O (some centres not stated)
inactive: S. cerevisiae deletion strains, locus YJR075W, strain HOC1, hits give low values 1.01 | S. cerevisiae deletion strains, locus YKL009W, strain mrt4, hits give low values 1 | S. cerevisiae deletion strains, locus YKL068W, hits give low values 1 | S. cerevisiae deletion strains, locus YKL085W, strain MDH1 (second series), hits give low values 0.992 | S. cerevisiae deletion strains, locus YKL085W, strain MDH1, hits give low values 0.992 | S. cerevisiae deletion strains, locus YKL160W, strain elf1, hits give low values 1.06 | S. cerevisiae deletion strains, locus YKL190W, strain CNB1, hits give low values 1 | S. cerevisiae deletion strains, locus YKR001C, strain vps1, hits give low values 1.02 | S. cerevisiae deletion strains, locus YKR026C, strain gcn3, hits give low values 1 | S. cerevisiae deletion strains, locus YKR091W, strain srl3, hits give low values 1 | S. cerevisiae deletion strains, locus YLL001W, strain dnm1, hits give low values 1.06 | S. cerevisiae deletion strains, locus YLL026W, hits give low values 1 | S. cerevisiae deletion strains, locus YLL041C, strain sdh2, hits give low values 1 | S. cerevisiae deletion strains, locus YLR027C, strain aat2, hits give low values 1.01 | S. cerevisiae deletion strains, locus YLR039C, strain RIC1, hits give low values 1.03 | S. cerevisiae deletion strains, locus YLR058C, strain SHM2, hits give low values 1.01 | S. cerevisiae deletion strains, locus YLR102C, strain apc9, hits give low values 0.984 | S. cerevisiae deletion strains, locus YLR113W, strain HOG1, hits give low values 0.995 | S. cerevisiae deletion strains, locus YLR221C, strain rsa3, hits give low values 1.03 | S. cerevisiae deletion strains, locus YLR258W, strain gsy2, hits give low values 1.03 | S. cerevisiae deletion strains, locus YLR262C, strain YPT6 (second series), hits give low values 1.02 | S. cerevisiae deletion strains, locus YLR262C, strain YPT6, hits give low values 0.956 | S. cerevisiae deletion strains, locus YLR268W, strain sec22, hits give low values 1.05 | S. cerevisiae deletion strains, locus YLR320W, strain mms22, hits give low values 1.07 | S. cerevisiae deletion strains, locus YLR330W, strain CHS5, hits give low values 1.01 | S. cerevisiae deletion strains, locus YLR342W, strain FKS1 (second series), hits give low values 1.01 | S. cerevisiae deletion strains, locus YLR342W, strain FKS1, hits give low values 1.01 | S. cerevisiae deletion strains, locus YLR357W, strain rsc2, hits give low values 1.05 | S. cerevisiae deletion strains, locus YLR370C, strain arc18, hits give low values 0.991 | S. cerevisiae deletion strains, locus YLR371W, strain rom2, hits give low values 0.985 | S. cerevisiae deletion strains, locus YLR384C, strain iki3, hits give low values 1 | S. cerevisiae deletion strains, locus YLR418C, strain cdc73, hits give low values 1.03 | S. cerevisiae deletion strains, locus YML016C, strain PPZ1, hits give low values 1 | S. cerevisiae deletion strains, locus YML032C, strain rad52, hits give low values 1.01 | S. cerevisiae deletion strains, locus YML120C, strain ndi1, hits give low values 1.02 | S. cerevisiae deletion strains, locus YML124C, strain tub3, hits give low values 1 | S. cerevisiae deletion strains, locus YMR058W, strain fet3, hits give low values 1.01 | S. cerevisiae deletion strains, locus YMR078C, strain ctf18, hits give low values 0.996 | S. cerevisiae deletion strains, locus YMR125W, strain sto1, hits give low values 1.07 | S. cerevisiae deletion strains, locus YMR129W, hits give low values 0.997 | S. cerevisiae deletion strains, locus YMR205C, strain PFK2, hits give low values 1.05 | S. cerevisiae deletion strains, locus YMR223W, strain ubp8, hits give low values 1 | S. cerevisiae deletion strains, locus YMR231W, strain pep5, hits give low values 1 | S. cerevisiae deletion strains, locus YMR263W, strain SAP30, hits give low values 1.02 | S. cerevisiae deletion strains, locus YMR307W, strain GAS1, hits give low values 0.983 | S. cerevisiae deletion strains, locus YNL067W, strain RPL9B, hits give low values 1.02 | S. cerevisiae deletion strains, locus YNL071W, strain lat1, hits give low values 1.01 | S. cerevisiae deletion strains, locus YNL128W, strain TEP1, hits give low values 1.01 | S. cerevisiae deletion strains, locus YNL153C, strain GIM3, hits give low values 1.01 | S. cerevisiae deletion strains, locus YNL183C, strain NPR1, hits give low values 0.962 | S. cerevisiae deletion strains, locus YNL209W, strain ssb2, hits give low values 1.01 | S. cerevisiae deletion strains, locus YNL233W, strain BNI4, hits give low values 1.02 | S. cerevisiae deletion strains, locus YNL248C, strain rpa49, hits give low values 1.09 | S. cerevisiae deletion strains, locus YNL250W, strain rad50, hits give low values 1.01 | S. cerevisiae deletion strains, locus YNL271C, strain bni1, hits give low values 1.01 | S. cerevisiae deletion strains, locus YNL298W, strain CLA4, hits give low values 1.01 | S. cerevisiae deletion strains, locus YNL307C, strain MCK1, hits give low values 0.982 | S. cerevisiae deletion strains, locus YNL322C, strain KRE1 (second series), hits give low values 1.02 | S. cerevisiae deletion strains, locus YNL322C, strain KRE1, hits give low values 1.01 | S. cerevisiae deletion strains, locus YNR049C, strain mso1, hits give low values 0.997 | S. cerevisiae deletion strains, locus YNR052C, strain pop2, hits give low values 0.99 | S. cerevisiae deletion strains, locus YOL006C, strain TOP1, hits give low values 1.03 | S. cerevisiae deletion strains, locus YOL012C, strain htz1 1.14 | S. cerevisiae deletion strains, locus YOL147C, strain pex11, hits give low values 0.996 | S. cerevisiae deletion strains, locus YOR001W, strain rrp6, hits give low values 0.974 | S. cerevisiae deletion strains, locus YOR061W, strain CKA2, hits give low values 1 | S. cerevisiae deletion strains, locus YOR069W, strain VPS5, hits give low values 1.01 | S. cerevisiae deletion strains, locus YOR070C, strain gyp1, hits give low values 0.999 | S. cerevisiae deletion strains, locus YOR080W, strain dia2, hits give low values 0.988 | S. cerevisiae deletion strains, locus YOR083W, strain WHI5, hits give low values 1.07 | S. cerevisiae deletion strains, locus YOR106W, strain vam3, hits give low values 1.08 | S. cerevisiae deletion strains, locus YOR136W, strain idh2, hits give low values 1.01 | S. cerevisiae deletion strains, locus YOR144C, strain elg1, hits give low values 1 | S. cerevisiae deletion strains, locus YOR184W, strain ser1, hits give low values 1.01 | S. cerevisiae deletion strains, locus YOR231W, strain MKK1, hits give low values 1 | S. cerevisiae deletion strains, locus YOR265W, strain rbl2, hits give low values 1 | S. cerevisiae deletion strains, locus YOR270C, strain vph1, hits give low values 1.03 | S. cerevisiae deletion strains, locus YOR290C, strain snf2, hits give low values 1.03 | S. cerevisiae deletion strains, locus YOR316C, strain cot1, hits give low values 0.985 | S. cerevisiae deletion strains, locus YPL051W, strain arl3, hits give low values 1.04 | S. cerevisiae deletion strains, locus YPL055C, strain LGE1, hits give low values 1.05 | S. cerevisiae deletion strains, locus YPL078C, strain atp4, hits give low values 1.06 | S. cerevisiae deletion strains, locus YPL106C, strain sse1, hits give low values 1.03 | S. cerevisiae deletion strains, locus YPL240C, strain hsp82, hits give low values 1 | S. cerevisiae deletion strains, locus YPL241C, strain CIN2, hits give low values 1 | S. cerevisiae deletion strains, locus YPL256C, strain CLN2, hits give low values 0.982 | S. cerevisiae deletion strains, locus YPR119W, strain clb2, hits give low values 0.99 | S. cerevisiae deletion strains, locus YPR141C, strain kar3, hits give low values 1.01 | S. cerevisiae deletion strains, locus YPR163C, strain tif3, hits give low values 0.989 | S. cerevisiae deletion strains, locus YPR167C, strain met16, hits give low values 1 | S. cerevisiae deletion strains, strain wtn01, hits give low values 1.03 | S. cerevisiae strains, strain wild type, hits give low values 1
